Pyk2 oligo antag = Pyk2 (human) oligomerization antagonism; Q14289; Q293 cells, Pyk2 FERM NanoBiT luminescence; stronger effect = lower value; z-score (the deposit names both 25 µM and 10 µM); hit rate 0.83% among 99,000; AID 1347419;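 active = Z-score of -3 or lower, scaled per plate to the spread of control and sample wells; inactive = z-score above -3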;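 also: negative z-score means lost luminescence so less FERM oligomerization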
CYP2C9 inhib = human CYP2C9 inhibition. CYP2C9 Supersomes, luciferin-H conversion, luminescence. hit rate 20% among 96,000. inhibition, % at 5 µM. P11712. AID 777;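 active = blocking of liver enzyme CYP2C9 beyond about 50% at 5 µM, limit read from the data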
CYP2C9 act = activators of human CYP2C9 | P11712 | recombinant CYP2C9, luciferin-H conversion, luminescence; stronger effect = higher value; factor 1 = untreated enzyme, 0 = blocked | activation factor at 5 µM | hit rate 1.4% among 96,000 | AID 1024;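 active = activation factor of 2 or more for CYP2C9 at a 5 µM dose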;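 also: 0 = sulfaphenazole-blocked wells and 1 = vehicle-only wells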
CYP2C19 activ = activators of human cytochrome P450 2C19 | P33261 | recombinant CYP2C19, luciferin-H EGE luminescence; stronger effect = higher value; 0 = fully inhibited enzyme, 1 = untreated enzyme | activation factor at 5 µM | 96,000 tested, under 10 active;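 active = activation factor of at least 2 at 5 µM in the primary screen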;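 also: 0 = wells with 2.5 mM tranylcypromine and 1 = vehicle-only wells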
Target sequence (P33261 whole entry, looked up): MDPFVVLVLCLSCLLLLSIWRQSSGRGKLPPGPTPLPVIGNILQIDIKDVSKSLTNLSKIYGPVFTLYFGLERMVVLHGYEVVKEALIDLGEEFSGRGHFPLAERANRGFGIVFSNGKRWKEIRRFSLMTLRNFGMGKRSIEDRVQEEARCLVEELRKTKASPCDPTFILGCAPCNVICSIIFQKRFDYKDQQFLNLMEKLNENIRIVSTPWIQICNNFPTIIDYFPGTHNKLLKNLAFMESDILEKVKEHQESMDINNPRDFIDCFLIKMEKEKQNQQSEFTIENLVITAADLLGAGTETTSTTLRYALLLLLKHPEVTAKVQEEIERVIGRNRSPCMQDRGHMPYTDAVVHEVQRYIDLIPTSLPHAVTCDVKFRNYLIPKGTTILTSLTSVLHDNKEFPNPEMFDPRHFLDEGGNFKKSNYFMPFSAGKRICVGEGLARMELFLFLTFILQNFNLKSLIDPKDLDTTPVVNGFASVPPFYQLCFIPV
CYP2C19 inhib = inhibitors of human CYP2C19; CYP2C19 Supersomes, luciferin-H EGE luminescence, 30 min; inhibition, % at 5 µM; hit rate 21% among 96,000; AID 778;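 active = CYP2C19 inhibition above a set limit at 5 µM in the primary screen, cut at about 50% in these data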;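 also: plate controls were negative control wells for no effect and 2.5 mM tranylcypromine positive control for full effect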
* hit, by the source's call; . = no result given. Sampled rows, rich in hits. Any-hit rate of the full collection: about 28%.

SMILES	Pyk2 oligo antag	CYP2C9 inhib	CYP2C9 act	CYP2C19 activ	CYP2C19 inhib
COc1ccccc1NC(=O)CCC(=O)O	-0.04	56*	0.4	0.9	14
CC1(C)Oc2nc3ccccc3n2/C1=C\C#N	-0.1	.	.	.	.
CCn1ccnc1C(O)c1ccccc1OC (stereo not drawn)	0.44	.	.	.	.
S=C(c1ccc(-c2ccc(Cl)cc2)o1)N1CCCCC1	0.24	80*	0.2	0.1	92*
Cc1ccc(OCCCn2c(CO)nc3ccccc32)cc1	0.7	53*	0.5	0	95*
CCCCCCCC(=O)NNC(=O)c1ccc(F)cc1	1.7	6	0.9	0.7	35
COc1ccc(OC)c(-n2c(=S)[nH]c3cc(C(=O)NCCCN4CCCC4=O)ccc3c2=O)c1	.	10	0.9	1	-1
O=C1c2ccccc2C(=O)N1CCc1nc(-c2ccc(Cl)cc2)no1	-0.61	29	0.7	0.8	22
Cc1ccc(NC(=O)CN(C)c2ccc(S(=O)(=O)N3CCN(C)CC3)cn2)cc1	0.29	56*	0.4	0.7	29
CC(C)Oc1ccc(N2CC(C(=O)Nc3ccccc3F)CC2=O)cc1 (stereo not drawn)	0.17	32	0.7	1.2	-15
COc1ccc(S(=O)(=O)n2cnc3cc(C)c(C)cc32)cc1	0.52	87*	0.1	0	96*
CN(C)CC(=O)Nc1cc(C(F)(F)F)ccc1Cl	-0.44	-124	2.2*	0.9	8
Cc1nn(-c2ccccc2)c(OC(=O)c2cccs2)c1S(=O)(=O)c1ccccc1	0.44	80*	0.2	0.4	62*
CC1=CC(C)(C)N(C(=O)C(C)N2C(=O)c3ccccc3C2=O)c2c(C)cc(C)cc21 (stereo not drawn)	.	16	0.8	0.7	33
CC1CN(c2oc(-c3cccs3)nc2C#N)CC(C)O1 (stereo not drawn)	1.4	20	0.8	0.7	34
CCOC(=O)c1ccccc1NC(=O)c1cccc2c1C(=O)N(C1CCN(C(=O)OCC)CC1)C2	.	96*	0	0.6	43
C=CCn1c(SCC(=O)Nc2cccc(OC)c2)nnc1-c1cccnc1	.	42	0.6	0.6	37
Cc1cccc(OCCCC(=O)Nc2ccc(N3CCCCC3)cc2)c1C	2.6	8	0.9	1	-1
O=C(N/C=N/OCc1cccc(C(F)(F)F)c1)N1OC[C@@H]2COc3ccc4ccccc4c3[C@@H]21	0.1	-12	1.1	1	5
O=C(CSc1n[nH]c(-c2ccc(S(=O)(=O)NC3CCCCC3)cc2)n1)N1CCCC1	-0.2	51*	0.5	0.1	87*
CN(C)S(=O)(=O)c1ccc2c(c1)C(CC(=O)O)NC2=O (stereo not drawn)	-0.04	16	0.8	0.9	8
COc1ccc(S(=O)(=O)N2CCN(C(=O)c3cccs3)CC2)cc1	-0.25	50	0.5	0.1	94*
COc1ccc(CNc2nc3nc(C)cc(C)n3n2)cc1OC	0.52	6	0.9	1	-2
COc1cc(S(=O)(=O)N2CCCCCC2)ccc1Cl	-2.3	-139	2.4*	0	98*
CC(Oc1ccccc1Cl)C(=O)/C=C/N(C)C (stereo not drawn)	0.35	8	0.9	1	4
SMILES	Pyk2 oligo antag	CYP2C9 inhib	CYP2C9 act	CYP2C19 activ	CYP2C19 inhib
Cc1ccc(-c2nc3ccccn3c2NCc2ccc3c(c2)OCO3)cc1	0.15	72*	0.3	0.2	80*
Cc1nn(C(=O)c2ccco2)c(C)c1Sc1ccc([N+](=O)[O-])cc1	0.94	-1	1	1.1	-12
CCCC(=O)Nc1ccc(N2CCN(C(=O)c3cccs3)CC2)cc1	-0.19	45	0.6	0.7	28
O=C(COc1ccccc1)Nc1nnc(-c2ccc3c(c2)CCCC3)o1	.	52*	0.5	0.9	12
CCOCCCNC(=O)CCCOc1ccccc1	2.6	-1	1	0.9	8
Cn1c(SCc2cc(=O)[nH]c3ccccc23)nnc1-c1ccc(Br)cc1	-0.48	18	0.8	0.5	51*
COc1ccc(S(=O)(=O)NCCC(C)C)cc1C	-1.5	-87	1.9	0.2	85*
CNc1nc(-c2ccc(Cl)cc2)cs1	0.26	25	0.8	0.4	60*
CCOc1ccc2nc(NC(=O)CCC(=O)c3cccs3)sc2c1	0.87	2	1	1	3
COC(=O)[C@H](CCSC)NC(=O)Nc1ccc(C(C)=O)cc1	0.3	-12	1.1	1	-4
Cc1ccc(S(=O)(=O)/N=C2/C=C(Sc3ncn[nH]3)C(=O)c3ccccc32)cc1	-3.2*	.	.	.	.
CN(c1ccccc1)S(=O)(=O)c1ccc(C(=O)NCC2CCCO2)cc1 (stereo not drawn)	0.98	37	0.6	0.9	8
CC(=O)C(C(C)=O)c1c(Cl)c(O)c(O)c2c(C(=O)c3ccccc3)coc12	-2.9	86*	0.1	0.9	9
Cc1ccc(CSCCNC(=O)/C=C/c2ccc(Cl)cc2)cc1	0	1	1	0.8	24
COc1cc(S(=O)(=O)N2CCCCC2)ccc1NC(=O)Cc1ccccc1	-1.7	50	0.5	1.2	-24
CC(=O)Nc1ccc(S(=O)(=O)N2CCc3c(Cl)cccc3C2)cc1	.	-169	2.7*	0.4	65*
O=C1C2C3C=CC(C3=C(c3ccccc3)c3ccccc3)C2C(=O)N1Cc1ccccc1 (stereo not drawn)	1.4	-14	1.1	0.5	54*
Cc1sc2ncnc(SCC(=O)N3CCC(c4noc5ccc(F)cc45)CC3)c2c1C	1.3	79*	0.2	0.4	65*
COc1ccc(OCC(=O)Sc2ccc(C)cc2)cc1	2.1	30	0.7	0.3	68*
CCCCC(CCC(=O)Nc1ccccc1C(=O)OCC)C(=O)O (stereo not drawn)	1.2	59*	0.4	1.1	-11
O=C(O)CCc1nn2cnc3sc4c(c3c2nc1=O)CCCC4	-1.2	-21	1.2	1	0
CCc1ccccc1N1CCN(S(=O)(=O)c2ccc(F)c(C)c2)CC1	-3.3*	90*	0.1	0.1	90*
Nc1scc2c(C(=O)N/N=C/c3ccc(Cl)cc3)nn(-c3ccccc3)c(=O)c12	-0.19	54*	0.5	0.9	6
Cc1cc(NCCCN)nc(-c2ccccc2O)n1	-0.97	25	0.7	0.9	10
CC(C)(C)NS(=O)(=O)c1ccc(CCC(=O)NCc2ccco2)cc1	2.5	67*	0.3	0.7	34
Cc1cccc(CSC2=CS(=O)(=O)c3ccccc3N2)c1	0.27	64*	0.4	0.5	54*
CCCCNCc1cccn1-c1ccccc1	-0.18	.	.	.	.

Assay outcomes: PubChem BioAssay, Sanford-Burnham Center for Chemical Genomics
